# Results: PubChem BioAssay AID743365 (National Center for Advancing Translational Sciences (NCATS), 2014)
# Assay: qHTS profiling of inhibitors of Plasmodium falciparum (DD2) proliferation (acoustic dispense)
# Conditions: P. falciparum Dd2 in erythrocytes, SYBR Green DNA, 72 h; at 49.8 µM (top of the series) unless noted
# Source text: Plasmodium falciparum is a virulent malarial parasite that kills 1-2 million people worldwide each year. Transmitted by mosquitoes, the sporozoite form of the parasite enters the blood stream to infect hepatocytes, where they become merozoites that infect red blood cells (erythrocytes). Within erythrocytes, merozoites begin a […] cycle of growth and division, after which the parasite is released to infect new red blood cells. Gametocytes, which form within erythrocytes as well, circulate in the bloodstream and are ingested by the mosquito, thereby completing the life cycle. To profile malarial isolates for differential chemical responses and to identify inhibitors of malarial growth, an assay that measures P. falciparum growth and replication within erythrocytes was employed. This assay uses a DNA binding fluorescent dye (SYBR Green) to detect parasite DNA following cell lysis. Because mature erythrocytes lack DNA, only Plasmodium-derived DNA is detected.
# The SYBR Green viability assay was adapted from a method described previously (Plouffe et al., 2008). For screening 3 ul culture medium was dispensed into 1536 well black clear bottom plates (Aurora Biotechnologies) using a Multidrop Combi (Thermo Fisher Scientific Inc.), 23 nL of compounds in DMSO were added by an acoustic dispenser (EDC Biosystems), and 5 ul of erythrocytes infected with P. falciparum (0.3% parasitemia, 2.5% hematocrit final concentration) were added. The plates were incubated at 37 C in a humidified incubator in 5% CO2 for 72 h, and 2 ul lysis buffer (20 mM Tris HCl, 10 mM EDTA, 0.16% saponin, 1.6% triton X, 10X SYBR Green I supplied as 10,000X […] by Invitrogen) was added to each well. The plates were mixed for 25 sec with gentle shaking and incubated overnight at room temperature in the dark. The following morning, fluorescence intensity at 485(14) nm excitation and 535(25) nm emission wavelengths was measured on an EnVision (Perkin Elmer) plate reader. Plate reads were normalized relative to the control inhibitor (0.29 uM artemisinin) and vehicle (DMSO) wells present on each plate and then corrected by an algorithm using vehicle-only control plates at the beginning and end of the compound plate stack.
row,Compound,"parasite growth, lower = inhibition"
1,CC(=Cc1csc(C)n1)[C@@H]1C[C@H]2O[C@@H]2CCC[C@H](C)[C@@H](O)[C@@H](C)C(=O)C(C)(C)[C@@H](O)CC(=O)O1,3%
2,CC(C)(N)CNC(=O)CC1CCC2(CC1)OOC1(O2)C2CC3CC(C2)CC1C3 (configuration not stated),-0.141%
3,CN1C(=O)C[C@H](C(=O)N[C@@H](Cc2cnc[nH]2)C(=O)N2CCC[C@@H]2C(N)=O)NC1=O,82%
4,CC=C1C2C=C(C)CC1(N)c1ccc(=O)[nH]c1C2 (configuration not stated),97.1%
5,COC1=CC(C)=C[C@@H](C)[C@@H](O)[C@@H](C)CC(C)=CC=C[C@H](OC)[C@H]([C@@H](C)[C@@H](O)[C@H](C)[C@@]2(O)C[C@@H](O)[C@H](C)[C@@H](C(C)C)O2)OC1=O,0.538%
6,CC(=O)Nc1nnc(S(N)(=O)=O)s1,91%
7,C[C@H]1CCCC=CC2C[C@H](O)C[C@@H]2[C@H](O)C=CC(=O)O1 (some centres not stated),-0.172%
8,CO[C@H]1CCC(O[C@H]2C[C@H]([C@]3(C)CC[C@]4(C[C@H](O)[C@@H](C)[C@@H]([C@@H](C)C=C(C)C(=O)[C@H](C)C[C@H](C)C(=O)O)O4)O3)O[C@]3(O[C@@H]([C@H]4O[C@@](O)(CO)[C@H](C)C[C@H]4C)C[C@H]3C)[C@H]2C)O[C@H]1C (some centres not stated),104%
9,OB1OCc2cc(F)ccc21,88.5%
10,CC(=O)N(O)CCCP(=O)(O)O,4.17%
11,C[C@]12O[C@H](C[C@@]1(O)C(=O)O)n1c3ccccc3c3c4c(c5c6ccccc6n2c5c31)CNC4=O,5.95% [at 4.15 µM]
12,O=c1[nH]c2ccc(Cl)cc2c(N[C@@H]2CN3CCC2CC3)c1-c1nc2ccccc2[nH]1,0.0567%
13,CC1=C(O)C(=O)C=C2C1=CC=C1[C@@]2(C)CC[C@@]2(C)[C@@H]3C[C@](C)(C(=O)O)CC[C@]3(C)CC[C@]12C,3.33%
14,C[C@@H]1C[C@@H]([C@H](O)CC2CC(=O)NC(=O)C2)C(=O)[C@@H](C)C1,0.0707%
15,O=C(C[C@@H]1NCCC[C@@H]1O)Cn1cnc2ccccc2c1=O,-0.505%
16,COC(=O)[C@@]1(OC)C[C@@H]2O[C@@]1(C)n1c3ccccc3c3c4c(c5c6ccccc6n2c5c31)C(=O)N(C)C4,13.1% [at 16.5 µM]
17,CC=C(C)C(=O)N[C@@H](c1ccccc1)[C@@H](O)C(=O)O[C@H]1C[C@@]2(O)[C@@H](OC(=O)c3ccccc3)[C@@H]3[C@]4(OC(C)=O)CO[C@@H]4C[C@H](O)[C@@]3(C)C(=O)[C@H](OC(C)=O)C(=C1C)C2(C)C,4.37%
